Hits are enriched below; roughly 4.6% of the tested compounds scored in any of these assays.
V-ATPase pHluor: alters yeast V-ATPase proton transport; S. cerevisiae, pHLuorin cytosolic pH fluorescence; response, % at 10 µM; 0.37% of 350,000 active; AID 504577; in the data active = response mostly above about 7.3%, no sharp cut-off; inactive = mostly below about 5.4%; note: actives read high
tim10-1 inh: tim10-1 yeast growth inhibition; inhibition, % at 20 µM; S. cerevisiae tim10-1 ts strain growth, BacTiter-Glo, 24 h; 2.2% of 330,000 active;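 active = inhibition of at least 40%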;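 note: mutant grown at 25 °C; 0% = DMSO wells with yeast and 100% = wells holding no yeast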
TIM10 inh: growth inhibitors of TIM10 yeast strain. S. cerevisiae TIM10 strain growth, BacTiter-Glo luminescence, 24 h. inhibition, % at 10 µM. 1.4% of 330,000 active. AID 463195;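 active = inhibition of 40% or more at the single tested concentration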;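 note: wild-type TIM10 isogenic control strain grown at permissive 25 °C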
tim23-1 inh: inhibits growth of tim23-1 mutant yeast; inhibition, % at 20 µM; S. cerevisiae tim23-1 growth, BacTiter-Glo luminescence, 24 h; 1.3% of 330,000 active;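 active = growth inhibition of the mutant yeast at or above 50%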;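 note: temperature-sensitive mutant grown at 25 °C; plate controls were DMSO-treated mutant yeast for no effect and medium wells lacking yeast for full effect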
PfHsp90 set2: reduces growth (ATP signal) of yeast expressing P. falciparum Hsp90; S. cerevisiae expressing PfHsp90, BacTiter-Glo ATP, 48 h; yeast lacking PDR1 and PDR3 efflux regulators; inhibition, % at 9.4 µM; 0.32% of 310,000 active;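 active = every replicate shows inhibition above about 80%, whatever the replicate mean, limit read from the data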;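 note: 0% = DMSO neutral controls and 100% = 20 µM radicicol positive controls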
SKKanGAS inh: inhibitors of SKKanGAS S. pyogenes growth in kanamycin (SK-promoter or general growth effect). BacTiter-Glo, 6 h. inhibition, % at 7.5 µM. 1.3% of 300,000 active. AID 1662;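 active = mean replicate score, as percent of positive control median, at least 50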;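 note: strain carries kanamycin resistance gene driven by streptokinase promoter and grows in 40 µg/ml kanamycin; loss of luminescence reflects streptokinase promoter inhibition or plain growth inhibition; 0% = median of DMSO wells and 100% = positive control at its reference dose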
tim10-1 confirm: confirmation of tim10-1 mutant yeast growth inhibitors; S. cerevisiae tim10-1 ts strain growth, BacTiter-Glo, 24 h; 56% of 7,400 active; inhibition, % at 20 µM; shares compounds with tim10-1 inh;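 active = inhibition of yeast growth at or above a set limit in either of two repeat tests at 20 µM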;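 note: tim10-1 mutant grown at permissive 25 °C to find synthetic lethal compounds; 0% = DMSO yeast wells and 100% = medium wells without yeast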
Starred values were filed as active, the others as inactive.

Results for COc1ccc(S(=O)(=O)NCCSc2ccc(Cl)cc2)cc1OC ?
V-ATPase pHluor: -1; tim10-1 inh: 30; TIM10 inh: 22; tim23-1 inh: 34; PfHsp90 set2: 18; SKKanGAS inh: -4

Results for O=C(COC(=O)C1(c2ccc(F)cc2)CCCC1)NCc1ccco1 ?
V-ATPase pHluor: -5; tim10-1 inh: 15; TIM10 inh: 15; tim23-1 inh: 18; PfHsp90 set2: 23; SKKanGAS inh: 6

What do the screens show for `Cc1onc(-c2ccccc2Cl)c1C(=O)N1CCC(C)CC1`?
V-ATPase pHluor: 3; tim10-1 inh: 5; TIM10 inh: -3; tim23-1 inh: 14; PfHsp90 set2: -18; SKKanGAS inh: 0

How did CCCc1cc(=O)oc2c(C)c(OCC(=O)Nc3ccc(CN4CCOCC4)cc3)ccc12 do in these assays?
V-ATPase pHluor: -2; tim10-1 inh: 40*; TIM10 inh: 39; tim23-1 inh: 11; PfHsp90 set2: -7; SKKanGAS inh: 7; tim10-1 confirm: 33*

Results for Cn1c(-c2ccccc2)c(C#Cc2ccc(N)cc2)c2ccccc21 ?
V-ATPase pHluor: -3; tim10-1 inh: 13; TIM10 inh: 7; tim23-1 inh: 26; PfHsp90 set2: -24

Results for COc1ccc(N2C(=O)CC(N3CCC(O)(c4cccc(C(F)(F)F)c4)CC3)C2=O)cc1 (stereo not drawn) ?
V-ATPase pHluor: -4; tim10-1 inh: 43*; TIM10 inh: 25; tim23-1 inh: 40; PfHsp90 set2: 8; SKKanGAS inh: 9; tim10-1 confirm: 33*

Results for Cc1cc(C(=O)Nc2sc(C)c(C)c2C#N)no1 ?
V-ATPase pHluor: 3; tim10-1 inh: 43*; TIM10 inh: 11; tim23-1 inh: 27; PfHsp90 set2: -5; SKKanGAS inh: 4; tim10-1 confirm: 20

How did O=C(N/N=C/c1ccc([N+](=O)[O-])o1)c1cc(-c2ccc(-c3ccccc3)cc2)nc2ccccc12 do in these assays?
V-ATPase pHluor: 1; tim10-1 inh: 56*; TIM10 inh: 38; tim23-1 inh: 32; PfHsp90 set2: 4; SKKanGAS inh: 74*; tim10-1 confirm: 42*

How did COc1ccc(/C=N/NC(=O)COc2ccccc2-c2ccccc2)cc1 do in these assays?
V-ATPase pHluor: 3; tim10-1 inh: 45*; TIM10 inh: 25; tim23-1 inh: 37; PfHsp90 set2: 7; SKKanGAS inh: 30; tim10-1 confirm: 15

Results for Cc1ccc(C)c(-c2cc(C(=O)NNC(=S)NCC(C)C)c3ccccc3n2)c1 ?
V-ATPase pHluor: -2; tim10-1 inh: 47*; TIM10 inh: 18; tim23-1 inh: 26; PfHsp90 set2: -69; SKKanGAS inh: 22; tim10-1 confirm: 31

How did CCOc1ccc(-n2cc(C(=O)Nc3cccc(OC)c3)c3cc(OC)c(OC)cc3c2=O)cc1 do in these assays?
V-ATPase pHluor: -2; tim10-1 inh: 42*; TIM10 inh: 12; tim23-1 inh: 23; PfHsp90 set2: -18; SKKanGAS inh: 6; tim10-1 confirm: 36*

Results for Cc1nn(CCCC(=O)Nc2cc(Oc3ccc(F)cc3)cc([N+](=O)[O-])c2)c(C)c1[N+](=O)[O-] ?
V-ATPase pHluor: 3; tim10-1 inh: 41*; TIM10 inh: 16; tim23-1 inh: 32; SKKanGAS inh: 14; tim10-1 confirm: 22

Results for C=C1CCC[C@]2(C)C[C@H]3OC(=O)C(CNCCN(C)C)[C@H]3CC12 (stereo partly drawn) ?
V-ATPase pHluor: 4; tim10-1 inh: 46*; TIM10 inh: 16; tim23-1 inh: 33; PfHsp90 set2: -26; SKKanGAS inh: -2; tim10-1 confirm: 44*

What do the screens show for `CCCc1cc(=O)[nH]c(SCC(=O)N(CC)c2c(N)n(Cc3ccccc3)c(=O)[nH]c2=O)n1`?
V-ATPase pHluor: 0; tim10-1 inh: 1; TIM10 inh: 0; tim23-1 inh: -1; PfHsp90 set2: 22; SKKanGAS inh: 7

Results for O=C(/C=C/c1ccc(Cl)c(Cl)c1)N1CCOCC1 ?
V-ATPase pHluor: 3; tim10-1 inh: 6; TIM10 inh: -17; tim23-1 inh: 6; PfHsp90 set2: 11; SKKanGAS inh: 3

How did CCc1ccccc1NC(=O)CNC(=O)c1cc(C2CC2)nn1-c1ccccc1 do in these assays?
V-ATPase pHluor: 0; tim10-1 inh: 17; TIM10 inh: -7; tim23-1 inh: 26; PfHsp90 set2: 1

How did O=C(NC1CC1)c1ccc2c(c1)S(=O)(=O)c1cc(Cl)ccc1C2=O do in these assays?
tim10-1 inh: -6; TIM10 inh: -8; tim23-1 inh: 1

Results for COc1cc(C(=O)Nc2ccc3c(c2)CCCN3C(=O)c2ccco2)c([N+](=O)[O-])cc1OC ?
V-ATPase pHluor: -3; tim10-1 inh: 3; TIM10 inh: 9; tim23-1 inh: 16; SKKanGAS inh: 0

Results for O=C(CCC1CCCCC1)Nc1nncs1 ?
V-ATPase pHluor: 3; tim10-1 inh: 14; TIM10 inh: 18; tim23-1 inh: 25; PfHsp90 set2: 9; SKKanGAS inh: -1

How did Cc1nc2cc(C(F)(F)F)ccc2n1CCNc1nc(-c2ccc(F)cc2)cs1 do in these assays?
V-ATPase pHluor: 2; tim10-1 inh: 46*; TIM10 inh: 13; tim23-1 inh: 15; PfHsp90 set2: -22; SKKanGAS inh: 15; tim10-1 confirm: 22

What do the screens show for `COc1ccccc1C(=O)NNC(=O)c1csc(N2CCOCC2)n1`?
V-ATPase pHluor: 1; tim10-1 inh: 7; TIM10 inh: 1; tim23-1 inh: 11; PfHsp90 set2: -1; SKKanGAS inh: -13

What do the screens show for `O=C(/C=C/c1ccncc1)c1ccc2c(c1)OCCO2`?
V-ATPase pHluor: 8; tim10-1 inh: 46*; TIM10 inh: 32; tim23-1 inh: 25; PfHsp90 set2: 10; SKKanGAS inh: -6; tim10-1 confirm: 38*

What do the screens show for `Cc1ccc(CNCc2cc3c(C(C)(C)C)nn(-c4ccccc4)c3[nH]c2=O)cc1`?
V-ATPase pHluor: -4; tim10-1 inh: 50*; TIM10 inh: 24; tim23-1 inh: 46; SKKanGAS inh: -1; tim10-1 confirm: 39*

Results for COc1ccc(C2C=C(C34CC5CC(CC(C5)C3)C4)NC(=S)N2)cc1OC (stereo not drawn) ?
V-ATPase pHluor: 0; tim10-1 inh: 56*; TIM10 inh: 8; tim23-1 inh: 40; PfHsp90 set2: -36; SKKanGAS inh: -1; tim10-1 confirm: 17

How did CC(C)(C)N(Cc1ccccc1)C(=O)c1ccc(Cl)cc1[N+](=O)[O-] do in these assays?
tim10-1 inh: 43*; TIM10 inh: 31; tim23-1 inh: 35; PfHsp90 set2: -1; SKKanGAS inh: -2; tim10-1 confirm: 29*

What do the screens show for `CCOc1ccc(NC(=O)CN(C)C(=O)c2ccccc2SCc2c(C)noc2C)cc1OCC`?
V-ATPase pHluor: 2; tim10-1 inh: -12; TIM10 inh: -6; tim23-1 inh: -1; SKKanGAS inh: -2
